Sampled rows, rich in hits. Any-hit rate of the full collection: about 7.3%.
p53 reactivation = qHTS assay for re-activators of p53 using a Luc reporter; H1299 p53-A138V BP100-luciferase reporter, luminescence, 24 h; Potency, µM (series often up to 92.2 µM), for inactives: at the top dose activity change, positive = activation, most hits filed as activators; 320,000 compounds, 0.063% hits; AID 504706, 2011; further: % of control where 0% means no effect; nearly all actives have a fitted effect of over 45% in size
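H1299 (p53-null), stable ts p53-A138V + BP100-Luc; 1000 cells/well, Opti-MEM/10% FBS; cpd 4 pt, 1:5; 24 h, 37 deg C, 5% CO2; detection reagent 10 min RT; luminescence.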
ELG1 genotox = qHTS screen for small molecules that induce genotoxicity in human embryonic kidney (HEK293T) cells expressing luciferase-tagged ELG1 | HEK293T ELG1-luciferase reporter, luminescence, 16 h | Potency, µM (top dose mostly 46 µM), for inactives: at the highest dose activity change, positive = activation, usual class: activators | 330,000 compounds, 1.3% hits | AID 504466, 2011; further: % of control where 0% means no effect; nearly all actives have a fitted effect of over 60% in size
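Quantitative HTS format in 1536-well plates. HEK293T ELG1-luciferase reporter cells receive test compound and are incubated 16 hr at 37 °C, 5% CO2; ONE-Glo added, 30 min room temperature, then luminescence read.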
SMN2 splice up = qHTS Assay for Enhancers of SMN2 Splice Variant Expression. HEK293 SMN2-luciferase splicing reporter, luminescence, 30-36 h. Potency, µM (series often up to 46.1 µM), inactives show top-dose activity change, positive = activation, hits mostly activators. 210,000 compounds, 2.8% hits; further: % of control where 0% means no effect; nearly all actives have a fitted effect of over 55% in size
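HEK293 cells carry an SMN2 […]–luciferase reporter in which exon 7 inclusion puts luciferase in frame. Cells were plated 10-12 h before compound addition, then incubated 30-36 h at 37C. ONE-Glo luminescence was read; sodium butyrate at 4.5 mM final served as control.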
NPC1 promoter act = qHTS Assay for NPC1 Promoter Activators; Huh7 NPC1 promoter luciferase reporter, 24 h; AID 485313, 2010; Potency, µM (highest dose often 9.22 µM), for the others: top-dose activation, hits mostly activators; 320,000 compounds, 2.4% hits; further: % of control where 0% means no effect; nearly all actives have a fitted effect of over 60% in size
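Huh7 cells stably carrying NPC1 promoter–luciferase, plated in Opti-MEM with 10% FBS for 2 h, were exposed to compound in DMSO for 24 h at 37 °C; luciferase reagent was added for 10 min and luminescence read.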
FLuc counter = qHTS profiling assay for firefly luciferase inhibitor/activator using purifed enzyme and Km concentrations of substrates (counterscreen for miR-21 project); purified FLuc, Km substrates, luminescence inhibition; Luciferin 4-monooxygenase (Photinus pyralis), P08659; 360,000 compounds, 6.9% hits; AID 588342, 2011; Potency, µM (titrated, usually from 57.5 µM), without a hit: top-dose activity change, negative = inhibition, actives largely listed as inhibitors;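 further: plate controls were vehicle for no effect and reference inhibitor for full effect; nearly all actives have a fitted effect of over 55% in size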
Target sequence (P08659 whole entry, looked up): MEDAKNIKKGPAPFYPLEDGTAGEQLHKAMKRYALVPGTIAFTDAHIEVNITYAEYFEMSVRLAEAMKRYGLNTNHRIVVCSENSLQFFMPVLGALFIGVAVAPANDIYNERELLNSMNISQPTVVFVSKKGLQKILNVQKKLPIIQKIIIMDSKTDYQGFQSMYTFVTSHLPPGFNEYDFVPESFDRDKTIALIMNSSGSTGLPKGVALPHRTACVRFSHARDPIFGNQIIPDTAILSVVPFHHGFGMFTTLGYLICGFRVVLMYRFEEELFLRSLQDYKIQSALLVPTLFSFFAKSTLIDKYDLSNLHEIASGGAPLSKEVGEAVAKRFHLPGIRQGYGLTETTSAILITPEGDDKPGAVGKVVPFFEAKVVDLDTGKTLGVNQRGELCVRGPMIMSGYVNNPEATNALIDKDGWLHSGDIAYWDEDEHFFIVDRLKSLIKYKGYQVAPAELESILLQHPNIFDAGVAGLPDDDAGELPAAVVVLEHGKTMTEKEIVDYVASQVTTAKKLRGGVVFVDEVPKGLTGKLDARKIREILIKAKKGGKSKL
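Purified P. pyralis luciferase (10nM final) with 10uM D-luciferin and 10uM ATP (Km levels) in 50mM Tris acetate pH 7.5, 10mM Mg acetate, 0.01% Tween-20, 0.05% BSA; qHTS 6-point titration, ~60 µM downward; luminescence read.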
Rab9 promoter act = qHTS Assay for Rab9 Promoter Activators | Huh7 Rab9 promoter-luciferase reporter, luminescence, 24 h | Potency, µM (top dose mostly 9.22 µM), without a hit: at the top dose activation, negative = inhibition, most hits filed as activators | 320,000 compounds, 2.8% hits | AID 485297, 2010; further: % of control where 0% means no effect; nearly all actives have a fitted effect of over 60% in size
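Huh7 cells stably carrying a Rab9 promoter-luciferase reporter, 1500 cells per well in OP-MEM I with 10% FBS, treated with compound 24 hours at 37C. Luciferase activity read by luminescence after 10 minutes with Amplite reagent.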
An asterisk follows results filed as active; ? = inconclusive; · = no result shown; [ ] = another dose, or the depositor's remark. The call rests on the fitted dose curve; in most records, active means well fitted curve in the direction sought with a large enough effect; inconclusive means small, poorly fitted or top-dose-only effect, or another doubt; inactive means no such curve, though single readings can be large; an effect the other way counts as inactive or inconclusive. Potency means the concentration at half of the fitted maximal effect.

SMILES	p53 reactivation	ELG1 genotox	SMN2 splice up	NPC1 promoter act	FLuc counter	Rab9 promoter act
COc1cc(/C=N/NC(=O)c2ccc3nc[nH]c3c2)ccc1O	-1.0%	-0.6%	·	-6.0%	?	-8.8%
CC(=O)C(C)Oc1ccc2c3c(c(=O)oc2c1)CCCCC3 (centres undefined)	?	9.2µM*	?	?	21.3µM*	2.82µM*
CC(C)c1ccc(NC(=O)c2cccc(NC3=NC4CS(=O)(=O)CC4S3)c2)cc1 (centres undefined)	16.6%	10.7%	·	20.2%	6.01µM*	2.8%
Cc1nn(-c2ccccc2)c(N)c1Sc1ccc([N+](=O)[O-])cc1	?	0.8%	-37.6%	9.4%	-4.7%	2.2%
COc1ccc(-c2nnc(SCC(=O)Nc3cccc(Cl)c3)o2)cc1	?	?	12.6µM*	?	0.7%	2µM*
O=C(COC(=O)c1cccnc1)Nc1cccc(Cl)c1	-15.8%	-0.7%	-5.2%	-9.8%	-1.1%	-5.6%
O=C(N/C=C/c1ccccc1)Nc1ccc(Cl)cc1	?	?	?	3.55µM*	6.75µM*	4.47µM*
COc1ccc(NC(=O)c2cc3c([nH]c2=O)CC(c2ccccc2)CC3=O)cc1 (centres undefined)	·	·	·	·	-1.8%	·
CC(=O)CC(=O)Nc1ccccc1	·	·	4.2%	·	·	·
COCc1cc(C)nc2c1C(=O)NC(c1ccc(Br)cc1)N2Cc1ccccc1 (centres undefined)	·	·	1.0%	·	-3.2%	·
CCN(CC)c1ccc(NC(=O)/C=C\c2ccccc2Cl)cc1	11.7%	7.31µM*	?	26.1%	2.69µM*	26.9%
COc1ccc2c(c1)C(=O)[C@H](OC(=O)NCCc1ccc(OC)c(OC)c1)[C@@H](c1ccc(OC)c(Br)c1)O2	·	·	14.6%	·	·	·
CC(C)(C)Cc1nc(-c2ccccn2)no1	?	18.4µM*	?	?	?	?
CCN(CC)S(=O)(=O)c1nnc(NC(=O)c2ccc(C(C)C)cc2)s1	·	·	·	·	9.53µM*	·
O=C(N/N=C\c1c[nH]c2ccccc12)c1ccc(O)cc1	5.7%	11.6%	·	21.5%	15.1µM*	16.7%
COC(=O)c1sccc1NC(=O)/C=C/c1c(Cl)cccc1Cl	3.6%	?	14.1µM*	21.5%	12µM*	?
CC(=O)NC(c1ccco1)c1cc(Cl)c2ccc(N3CCCCC3)nc2c1O (centres undefined)	·	·	·	15.7%	?	3.7%
Cc1cc(C(=O)CN2C(=O)NC3(CCCc4sccc43)C2=O)c(C)n1-c1ccccc1 (centres undefined)	-0.1%	-0.9%	9.8%	8.9%	16.9µM*	12.4%
O=C(COc1ccc2c3c(c(=O)oc2c1)CCC3)Nc1ccccn1	?	1.64µM*	·	0.398µM*	0.269µM*	5.01µM*
O=C(N/N=C/c1c(Cl)cccc1Cl)c1ccccc1F	28.7%	-1.2%	26.4%	9.8%	-18.7%	5.9%
COc1ccccc1C(=O)OCC(=O)c1ccc(CNC(C)=O)s1	8.9%	0.4%	·	·	·	·
COCCCNC(=O)c1c(NC(=O)Cc2coc3c(C)c(C)ccc23)sc2c1CCCC2	·	·	-1.2%	·	-11.2%	·
C=CCNC(=S)NNC(=O)C(CCCC)CC(C)(C)O (centres undefined)	-8.6%	-3.2%	-14.3%	-3.3%	3.2%	-5.4%
CC1CCc2nc(NC(=O)CCSc3ccccc3)sc2C1 (centres undefined)	8.1%	12.3%	5.5%	0.7%	2.9%	2.4%
O=C(NCC1CCCO1)c1cc2c(s1)CCC2 (centres undefined)	2.9%	?	?	29.0%	?	?
SMILES	p53 reactivation	ELG1 genotox	SMN2 splice up	NPC1 promoter act	FLuc counter	Rab9 promoter act
O=C(N/N=C/c1ccnc2ccccc12)c1ccccc1O	18.2%	15.4%	·	14.5%	10.7µM*	7.8%
Cc1cccc(NC(=O)c2cnccn2)c1	9.6%	?	·	20.2%	-18.0%	16.9%
O=C(c1cc2ccccc2s1)N1CCOCC1	-3.6%	-0.6%	·	8.5%	-6.1%	0.9%
Cc1[nH]n(-c2ccccc2)c(=O)c1N=Nc1nccs1	?	6.5%	-31.7%	18.9%	19µM*	10.1%
Cc1ccccc1OCC(=O)Nc1ccc(C(=O)OCc2cc(=O)n3ccsc3n2)cc1	·	·	·	·	-5.2%	·
CC(=O)Nc1ccc(NC(=O)CCc2nc3cccnc3n2Cc2cccs2)cc1	·	·	-1.5%	·	-6.5%	·
CC(C)NC[C@@H](O)c1ccc(O)c2ncccc12	·	·	-6.4%[9.22 µM]	·	·	·
Nc1sccc1C(=O)c1ccc(Cl)cc1	?	11.2µM*	27.6%	28.0%	?	?
CCCc1nnc(NC(=O)CS(=O)(=O)c2ccccc2)s1	1.9%	0.4%	·	2.5%	0.3%	2.9%
CCc1ccc(NC(=O)C(CC)n2c(=O)c(C(F)(F)F)nc3ccccc32)cc1 (centres undefined)	·	·	·	·	-0.5%	·
Cc1ccc(-c2noc(CN3C(C)CCCC3C)n2)cc1 (centres undefined)	-1.8%	20.6µM*	-5.9%	4.8%	?	0.7%
Cc1cccc(C(=O)Nc2ccc3c(c2)nc(C)n3C)c1	18.6%	?	·	0.398µM*	3.01µM*	0.316µM*
CC(C)/C=C1\CC/C(=C\c2ccc(N(C)C)cc2)C1=O	?	9.2µM*	?	3.55µM*	0.953µM*	?
Cc1cc2nc(CO)[nH]c2cc1C	-2.3%	5.3%	·	-1.4%	-10.5%	-3.5%
CCN1CCN(c2cc(C)c3cc(NC(=O)c4cccc(OC)c4)ccc3n2)CC1	2.2%	12.3%	·	16.1%	19µM*	20.2%
COc1ccc(C(C)NC(=O)CN(c2cc(OC)ccc2OC)S(=O)(=O)c2ccccc2)cc1 (centres undefined)	·	·	-5.3%	·	0.9%	·
Cc1cccc(NC(=O)Nc2ccc(Cl)c(Cl)c2)n1	-37.5%	?	·	?	2.39µM*	?
CCn1nnc(NC(=O)c2sc3ccccc3c2Cl)n1	?	20.6µM*	11.2µM*	2.24µM*	9.53µM*	?
COc1cc(OC)c(C(=O)/C=C/c2ccc(OCc3ccccc3)c(OC)c2)c(OC)c1	·	-3.5%	·	-1.7%	-3.2%	-5.3%
O=C(Nc1cccc(Cl)c1)c1ccc2ncsc2c1	9.2%	?	·	3.98µM*	19µM*	3.55µM*
c1ccc(-c2nnnn2-c2ccccc2)cc1	11.1%	-0.3%	·	0.4%	0.9%	2.9%

From PubChem BioAssay
